Only some compounds are listed: those with a hit (about 2.3% of all), similar ones and a draw of the others.
ADAM17 inh: inhibits human ADAM17; AID 720648; inhibition, % at 6.95 µM; recombinant ADAM17, EDANS/DABCYL FRET peptide cleavage; hit rate 0.83% among 370,000;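 active = inhibition above the mean of compounds lying between control limits plus 3 SD, set per campaign, cut at about 8.5% in these data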;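 also: 0% = DMSO-only wells as the low control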
V-ATPase pH: yeast V-ATPase proton transport regulation by pHLuorin; hit rate 0.37% among 350,000; S. cerevisiae, pHLuorin cytosolic pH fluorescence; AID 504577; response, % at 10 µM; in the data active = response mostly above about 7.3%, no sharp cut-off; inactive = mostly below about 5.4%; also: actives read high
ADAM10 inh: inhibits human ADAM10. inhibition, % at 7 µM. hit rate 0.62% among 370,000. recombinant ADAM10, EDANS/DABCYL FRET peptide cleavage, 3 h;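 active = inhibition above a per-campaign cutoff equal to the mean of compounds falling between control-based bounds plus 3 SD, cut at about 20% in these data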;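 also: 0% = DMSO wells while the 100% control is not disclosed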
KLK7 zymogen act: activates the human kallikrein-7 zymogen; purified proKLK7, EDANS-DABCYL substrate fluorescence; 100% is mature enzyme control, 0% vehicle; activation, % at 7 µM; P49862; hit rate 0.9% among 370,000; AID 652039;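 active = activation above the mean of all tested compounds plus 3 SD, computed per campaign excluding outliers beyond control limits, cut at about 13% in these data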
Target sequence (P49862 whole entry, looked up): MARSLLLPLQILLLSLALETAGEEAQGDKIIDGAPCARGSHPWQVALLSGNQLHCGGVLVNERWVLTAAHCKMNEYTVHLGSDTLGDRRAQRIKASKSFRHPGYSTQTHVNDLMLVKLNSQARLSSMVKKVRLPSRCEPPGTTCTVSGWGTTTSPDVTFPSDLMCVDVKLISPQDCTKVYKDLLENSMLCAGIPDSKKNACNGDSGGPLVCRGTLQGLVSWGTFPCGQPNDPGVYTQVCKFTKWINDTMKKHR
ADAM10 confirm: confirmation of inhibitors of human ADAM10; inhibition, % at 6.95 µM; shares compounds with ADAM10 inh; ADAM10 QFRET peptide cleavage, EDANS fluorescence; hit rate 1% among 2,100;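 active = inhibition above about 20% chosen separately for each screening run, limit read from the data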;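 also: 0% = DMSO wells and 100% = marimastat wells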
ADAM17 ctr: ADAM17 inhibition, counter-screen for ADAM10 exosite hits. shares compounds with ADAM10 inh. inhibition, % at 6.95 µM. ADAM17 QFRET peptide cleavage, EDANS fluorescence. hit rate 0.5% among 2,100;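 active = mean triplicate inhibition above the solvent-only control wells' mean plus 3 SD, cut at about 12% in these data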;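 also: 0% = DMSO wells and 100% = marimastat wells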
* hit, by the source's call.

What do the screens show for `O=C(N[C@@H]1CCC(=O)N(CC[C@H](Oc2ccccc2)c2ccccc2)CC1)OCc1ccccc1`?
ADAM17 inh: 3; V-ATPase pH: -3; ADAM10 inh: 20*; KLK7 zymogen act: 0; ADAM10 confirm: 5; ADAM17 ctr: 2

How did COC(=O)[C@]12C[C@H](CC(=O)N3CCCCC3)C(=O)N(CCc3ccc(OC)c(OC)c3)C1=C[C@H](COCc1ccccc1)O[C@@H]2C do in these assays?
ADAM17 inh: -2; ADAM10 inh: 58*; KLK7 zymogen act: 1; ADAM10 confirm: -1; ADAM17 ctr: 0

How did CCOC(=O)c1c(N)sc2c(OCC)c(Br)ccc12 do in these assays?
ADAM17 inh: 5; V-ATPase pH: 2; ADAM10 inh: 23*; KLK7 zymogen act: -2; ADAM10 confirm: 6; ADAM17 ctr: 3

How did COC(=O)[C@]12C[C@H](CC(=O)NCc3ccc(C)o3)C(=O)N(Cc3ccco3)C1=C[C@H](C1CCCC1)O[C@@H]2C do in these assays?
ADAM17 inh: -2; ADAM10 inh: -7; KLK7 zymogen act: 0

How did O=C(O[C@H]1CC[C@@]23CCCN2C(=O)CCC[C@H]3C1)N1CCCC1 do in these assays?
ADAM17 inh: -5; ADAM10 inh: -8

How did Cc1ccc(S(=O)(=O)c2c(N)n(Cc3ccco3)c3nc4ccccc4nc23)cc1 do in these assays?
ADAM17 inh: -499; V-ATPase pH: 3; ADAM10 inh: inactive; KLK7 zymogen act: -32

How did Cc1ccc(NC(=O)c2nc[nH]c2C(=O)N[C@@H](C)c2ccccc2)cc1 do in these assays?
ADAM17 inh: 6; V-ATPase pH: 2; ADAM10 inh: 24*; KLK7 zymogen act: 1; ADAM10 confirm: 5; ADAM17 ctr: 2

What do the screens show for `CC(Nc1ccc(Cl)cc1)c1cc(Cl)ccc1O` (stereo not given)?
ADAM17 inh: 8; V-ATPase pH: 0; ADAM10 inh: 23*; KLK7 zymogen act: 0; ADAM10 confirm: 3; ADAM17 ctr: 1

Results for Cc1ccc(S(=O)(=O)NCC2CN(S(=O)(=O)c3ccc(C)cc3)c3ccccc3C(=O)N2c2ccc(F)cc2)cc1 (stereo not given) ?
ADAM17 inh: 5; ADAM10 inh: 23*; ADAM10 confirm: 2; ADAM17 ctr: 1

How did CN(C)S(=O)(=O)c1cccc(NC(=O)COC(=O)CCSc2ccc(Cl)cc2)c1 do in these assays?
ADAM17 inh: 8; V-ATPase pH: -4; ADAM10 inh: 21*; KLK7 zymogen act: 0; ADAM10 confirm: 3; ADAM17 ctr: 1

How did CCOC(=O)c1sc(NC(=O)CN2C(=O)NC3(CC(C)CC(C)(C)C3)C2=O)c(C(=O)OCC)c1C (stereo not given) do in these assays?
ADAM17 inh: -3; V-ATPase pH: -4; ADAM10 inh: -2; KLK7 zymogen act: -1

Results for CN1OC[C@@H]2CN(C(=O)c3ccc([N+](=O)[O-])cc3)[C@H](c3ccccc3Br)C[C@@H]21 ?
ADAM17 inh: 6; ADAM10 inh: -2; KLK7 zymogen act: 0

How did Clc1ccc(-n2c(SCc3cccc4ccccc34)nnc2-c2ccco2)cc1 do in these assays?
ADAM17 inh: 8; ADAM10 inh: 17; KLK7 zymogen act: 1

Results for C[C@@H](NC(=O)C(=O)c1c[nH]c2ccccc12)c1ccccc1 ?
ADAM17 inh: 0; V-ATPase pH: 1; ADAM10 inh: -9; KLK7 zymogen act: 0

What do the screens show for `CC1=NNC(=O)/C1=C\c1cn(-c2ccccc2)nc1-c1ccccc1`?
ADAM17 inh: 16*; V-ATPase pH: 0; ADAM10 inh: 24*; KLK7 zymogen act: -1; ADAM10 confirm: 6; ADAM17 ctr: 2

How did CC(C)C[C@H](NC(=O)c1[nH]cnc1C(=O)N[C@H](C)c1ccccc1)C(=O)OC(C)(C)C do in these assays?
ADAM17 inh: 9; V-ATPase pH: 3; ADAM10 inh: 25*; KLK7 zymogen act: 2; ADAM10 confirm: 4; ADAM17 ctr: 2

What do the screens show for `CC(=O)Nc1ccc2c(c1)nc1n2CCOC1`?
ADAM17 inh: -1; V-ATPase pH: 0; ADAM10 inh: 84*; KLK7 zymogen act: 0; ADAM10 confirm: 1; ADAM17 ctr: 0

How did Cc1onc(-c2ccccc2Cl)c1C(=O)OCC(=O)N1CCC(C)CC1 do in these assays?
ADAM17 inh: -2; V-ATPase pH: 2; ADAM10 inh: -2; KLK7 zymogen act: 1

What do the screens show for `CCC1(C)Cc2ccccc2-c2nc(NN)[nH]c(=O)c21` (stereo not given)?
ADAM17 inh: -104; V-ATPase pH: 1; ADAM10 inh: -277; KLK7 zymogen act: 3

How did COc1ccc(N2C3=C(CC4=C2CC(C)(C)CC4=O)C(=O)CC(C)(C)C3)cc1 do in these assays?
ADAM17 inh: -27; V-ATPase pH: 0; ADAM10 inh: -65; KLK7 zymogen act: 2

What do the screens show for `O=C(COC(=O)CCc1c[nH]c2ccccc12)NC(c1ccccc1)c1ccccc1`?
ADAM17 inh: 7; V-ATPase pH: -1; ADAM10 inh: 24*; KLK7 zymogen act: 0; ADAM10 confirm: 7; ADAM17 ctr: 2

What do the screens show for `CSc1ccccc1NC(=O)C(=O)c1c[nH]c2ccccc12`?
ADAM17 inh: 6; V-ATPase pH: -1; ADAM10 inh: 22*; KLK7 zymogen act: -1; ADAM10 confirm: 7; ADAM17 ctr: 2

What do the screens show for `O=S(=O)(N[C@@H]1CCCC[C@@H]1N1CCOCC1)c1ccc(Cl)cc1`?
ADAM17 inh: -3; ADAM10 inh: -1

Results for CCOC(=O)[C@@]12CCC3=C1N(CCC3)C(=O)[C@H](CC(=O)N1CCCC1)C2 ?
ADAM17 inh: -2; ADAM10 inh: -2; KLK7 zymogen act: 0

How did O=C(NCc1cn(-c2ccccc2)nc1-c1ccc(F)cc1)c1cccc([N+](=O)[O-])c1 do in these assays?
ADAM17 inh: 9; V-ATPase pH: -3; ADAM10 inh: 21*; KLK7 zymogen act: 0; ADAM10 confirm: 7; ADAM17 ctr: 2

How did O=C(C(=O)N1CCN(S(=O)(=O)c2cccc(C(F)(F)F)c2)CC1)c1cccc(C(F)(F)F)c1 do in these assays?
ADAM17 inh: 0; ADAM10 inh: 3; KLK7 zymogen act: 0

How did COc1cc(/C=N/NC(=O)c2ccc(C)nc2)cc([N+](=O)[O-])c1O do in these assays?
ADAM17 inh: 6; V-ATPase pH: 2; ADAM10 inh: 22*; KLK7 zymogen act: 0; ADAM10 confirm: 1; ADAM17 ctr: -1

What do the screens show for `COc1ccc(S[C@]2(C(=O)N3CCCC3)CC(=O)N(S(=O)(=O)c3ccc(F)cc3)[C@@H]2c2ccc(OC)cc2)cc1`?
ADAM17 inh: 3; ADAM10 inh: 2; KLK7 zymogen act: 0

Results for COc1cc2c(cc1OC)C(Cc1ccc(O)cc1)NCC2 (stereo not given) ?
ADAM17 inh: -4; V-ATPase pH: -1; ADAM10 inh: -9; KLK7 zymogen act: 4

Compound activity (PubChem)
